Screens from PubChem.
Compounds with a hit are over-represented: about 12% of the library has one in this group of screens.
HP1b binding inh – inhibitors of HP1-beta chromodomain binding to methylated histone tails; AlphaScreen HP1-beta / biotin-H3K9me3 peptide binding; P83916; Potency, µM (titrated, usually from 114 µM), usual class: inhibitors; hit rate 0.56% among 390,000; further: nearly all actives have a fitted effect of over 70% in size
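Compound inhibition of the preformed complex between 50 nM HP1-beta and 50 nM biotinylated H3K9me3 peptide was read by AlphaScreen. Buffer was PBS pH 7.4 with 0.01% Tween-20. Incubations ran 30 min at room temperature, with 10 ug/mL donor/acceptor beads.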
PLK1 PBD block – blocks phosphopeptide binding to human PLK1 polo-box domain; hit rate 2.8% among 360,000; P53350; Plk1 PBD binding of FITC phosphopeptide, fluorescence polarization; Potency, µM, actives largely listed as inhibitors; further: series mostly up to about 57 µM; nearly all actives have a fitted effect of over 65% in size
Target sequence (P53350 whole entry, looked up, the tested form may be a part): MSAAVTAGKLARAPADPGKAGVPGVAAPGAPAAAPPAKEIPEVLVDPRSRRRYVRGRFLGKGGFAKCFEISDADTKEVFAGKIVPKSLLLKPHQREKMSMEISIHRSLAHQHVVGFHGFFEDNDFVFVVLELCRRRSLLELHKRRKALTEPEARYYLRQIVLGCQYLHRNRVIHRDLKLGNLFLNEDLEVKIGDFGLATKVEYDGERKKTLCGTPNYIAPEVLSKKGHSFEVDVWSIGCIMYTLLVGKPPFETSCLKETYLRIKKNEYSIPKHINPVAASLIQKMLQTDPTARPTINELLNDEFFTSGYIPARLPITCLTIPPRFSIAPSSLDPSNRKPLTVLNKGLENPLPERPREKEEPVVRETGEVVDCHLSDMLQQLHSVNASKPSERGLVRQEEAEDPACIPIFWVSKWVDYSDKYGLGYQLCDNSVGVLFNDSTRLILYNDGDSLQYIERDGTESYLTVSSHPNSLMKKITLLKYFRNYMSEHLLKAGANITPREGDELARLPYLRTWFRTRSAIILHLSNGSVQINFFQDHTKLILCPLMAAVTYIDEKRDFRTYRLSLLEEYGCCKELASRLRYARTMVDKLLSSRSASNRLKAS
Sfp PPTase inh – blocks B. subtilis Sfp PPTase activity | Biochemical Sfp PPTase activity, qHTS | Potency, µM, hits mostly inhibitors | hit rate 3.5% among 310,000 | AID 1490;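 further: the enzyme is Sfp with the accession as filed and its product quenches rhodamine fluorescence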
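Fluorescence-quenching assay: 15 nM Sfp-PPTase preincubated 15 min at room temperature with compound, then 5 uM rhodamine-CoA and 12.5 uM BHQ-2-labelled YbbR peptide added. Fluorescence (ex 525/em 598 nm) read at start and after 30 min; difference gives rate.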
BAZ2B block – blocks human BAZ2B; Potency, µM (titrated, usually from 114 µM), hits mostly inhibitors; Q9UIF8; hit rate 4.4% among 360,000; AlphaScreen BAZ2B-H3K14Ac peptide displacement; further: nearly all actives have a fitted effect of over 60% in size
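Inhibition is scored as reduced AlphaScreen emission. The BAZ2B/b-H3(5-23)K14Ac complex (50 nM each) in PBS pH 7.4, 0.01% Tween-20 meets compound (up to 110 uM) for 30 min at RT before bead addition.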
G9a inh – G9a (human) methyltransferase inhibition; G9a H3K9 monomethylation, AlphaScreen, 2 h; Potency, µM (series often up to 102 µM), most hits filed as inhibitors; Q96KQ7; hit rate 8.8% among 350,000; further: nearly all actives have a fitted effect of over 75% in size
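Methyltransferase reactions run at room temperature for 2 h (20 nM enzyme, 500 nM biotin-H3K9 peptide, 20 uM SAM) after a 15 min compound preincubation; product detected by AlphaScreen beads and anti-H3K9me1 antibody.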
JMJD2A Tudor – inhibitors of human JMJD2A Tudor domain. AlphaScreen JMJD2A-Tudor / H3K4me3 peptide binding. Potency, µM (doses to about 114 µM), hits mostly inhibitors. AID 504339. hit rate 4.4% among 390,000. O75164; further: nearly all actives have a fitted effect of over 50% in size
Numbers stand for hits; . = inactive; ? = inconclusive; / = not tested or not shown; ! = a repeat was not active; [ ] = dose if it differs, or a comment. The call rests on the fitted dose curve; in most records, active means well fitted curve in the direction sought with a large enough effect; inconclusive means small, poorly fitted or top-dose-only effect, or another doubt; inactive means no such curve, though single readings can be large; an effect the other way counts as inactive or inconclusive.

SMILES	HP1b binding inh	PLK1 PBD block	Sfp PPTase inh	BAZ2B block	G9a inh	JMJD2A Tudor
C/C(=N\Nc1ccc(C(=O)O)cc1)c1ccc2c(c1)Nc1ccccc1S2	?	30µM	.	50µM	11µM	?
O=C(CSc1nnc2scc(-c3ccccc3)n12)NCc1ccco1	.	.	.	.	79µM	.
Cc1ccc(S(=O)(=O)CCC(=O)Nc2ccc(Br)cc2)cc1	.	.	.	.	?	.
O=C(NCC(c1cccs1)N1CCOCC1)c1ccccc1NS(=O)(=O)c1cccc([N+](=O)[O-])c1 (stereo not given)	.	.	.	?	.	?
O=C(CCC1CCCC1)N1CCc2c([nH]c3ccccc23)C1c1ccc(Cl)cc1 (stereo not given)	.	/	/	.	.	.
CC(C)(C)NC(=S)N/N=C/c1cccnc1	.	.	.	.	.	.
CNS(=O)(=O)c1cn(CC(=O)N2CCN(c3ccc(C(C)=O)cc3)CC2)cc1S(=O)(=O)NC	.	/	/	.	.	.
Cc1ccc(S(=O)(=O)N(CCC(=O)O)c2ccccc2)cc1	.	.	.	.	56µM	.
NC(=O)Cn1c(=O)n(CCc2ccccc2)c(=O)c2c3c(sc21)CCCC3	.	.	.	.	.	.
N#Cc1ccc(C(=O)Nc2ccc3c(c2)N(C2CCCC2)C(=O)c2ccccc2S3)cc1	.	/	/	.	.	.
O=C(O)c1c[nH]c(=S)n1-c1ccc(F)cc1	.	.	11µM	?	28µM	?
O=C(CSc1nnc(-c2ccccc2)n1Cc1ccco1)NCc1ccc2c(c1)OCO2	.	.	?	.	45µM	.
COc1ccc(-c2csc3ncnc(N4CCN(c5ccc(OC)cc5)CC4)c23)cc1	?	.	.	10µM	/	32µM
O=c1c2c(C(F)(F)F)cc(C(F)(F)F)nc2[nH]n1-c1ccccc1	.	.	.	?	7.9µM	?
FC(F)(F)c1ccccc1-c1nccc(NCc2cccs2)n1	/	/	.	/	.[0.501 µM]	/
CCC(O)c1cnc(OCc2ccccc2)nc1OCc1ccccc1 (stereo not given)	/	.	/	/	/	/
COc1ccc(C2CC(c3ccccc3)Oc3cc4c(cc32)OCO4)cc1 (stereo not given)	?	/	45µM!	/	/	35µM
C#Cc1nc(Nc2cccc(Cl)c2)nc(NC2CCCC2)n1	/	/	/	/	/	.
CCn1nnc2cc(C(=O)Nc3ccc(C)c(Cl)c3)ccc21	.	/	/	.	.	.
CC(CC=O)CCCC(C)(C)O (stereo not given)	/	/	.	/	.[2.33 µM]	/
O=C1C2C3C=CC(C4CC34)C2C(=O)N1/N=C/c1ccc(-c2ccc(Cl)cc2[N+](=O)[O-])o1 (stereo not given)	?	.	.	?	35µM	?
COC(=O)CCC(=O)OC1(C)C(=O)C2=CN(C3CC3)C(c3ccc(OC)cc3)=CC2=C(Br)C1=O (stereo not given)	.	27µM	.	/	/	?
CC1Cc2c([nH]c3ccccc23)C2c3ccccc3CN12 (stereo not given)	.	.	.	.	25.1µM	?
COCC(=O)Nc1nnc(-c2cccs2)s1	.	?	.	.	44.7µM	.
CCn1ncc(C2=NOC(C(=O)NCc3ccc(OC)cc3)C2)c1C (stereo not given)	.	.	.	.	.[2.33 µM]	.
SMILES	HP1b binding inh	PLK1 PBD block	Sfp PPTase inh	BAZ2B block	G9a inh	JMJD2A Tudor
CCCOc1ccc(F)cc1-c1cc(C(=O)NCc2cccc(C(F)(F)F)c2)[nH]n1	/	.	/	/	/	/
Oc1ccc2ccccc2c1/C=N/c1nccs1	.	19µM	?	?	?	.
CC(=O)N1c2ccc3ccccc3c2C2C=CCC2C1c1ccc(Br)cc1 (stereo not given)	/	/	.	?	?	/
CNC(=S)N/N=C/c1ccc2c(c1)OCCO2	.	.	?	.	.	.
Cc1cc(C)cc(NC(=O)C(=O)NCCCN2CCOCC2)c1	.	.	.	.	.	.
Cc1ccc(NC(=O)CN2C(=O)NC3(CCCCC3C)C2=O)cc1S(=O)(=O)N1CCOCC1 (stereo not given)	/	.	/	/	/	/
CC1CN(C(=O)CSc2nnc(-c3ccccc3)o2)CC(C)O1 (stereo not given)	.	.	.	.	.	.
O=C(CCCN1C(=O)CSc2ncccc21)N1CCN(Cc2ccccc2)CC1	.	.	.	.	35µM	.
CCCCCC/C(C)=C1/SC(=S)NC1=O	.	23.8µM	.	.	?	.
COc1ccc(C(=O)Nc2ccc3c(c2)n(C)c(=O)n3C)cc1OC	.	.	.	56.2µM	.	.
CNC(=O)c1cnc2sc(N3CCCCCC3)nn2c1=O	.	/	/	.	.	.
COc1ccc(NC=O)c(C(=O)CCNC(C)=O)c1	/	/	.	/	/	/
O=C(CC1CCCCC1)NCCOc1ccccc1	.	27µM	.	.	.	50µM
O=C(CCC1CCCC1)N1CCC(N2CCCCCC2)CC1	?	.	.	56µM	?	4µM
COc1ccc(NC(=O)N2CC[C@@]3(CCCN(C(=O)c4cccc(F)c4)C3)C2)cc1	/	/	.	/	.[12.7 µM]	/
COC(=O)C1C(O)CC[C@H]2CN3CCc4c([nH]c5ccccc45)C3C[C@H]12 (stereo not given in full)	/	/	.	/	/	/
O=C(Nc1ccc(F)cc1)c1ncn(-c2ccccc2)n1	.	/	/	.	.	.
Cc1ccc(NC(=O)c2cc(-c3ccc(C)o3)nc3ccccc23)cc1	.	?	10µM	.	10µM	79µM
O=[N+]([O-])c1cccc(-c2c[n+]3c(n2-c2ccccc2)SCC3)c1	.	.	.	/	.	.
